The nature of assay [1]: OV-KATE Cancer Cell Toxicity qHTS against the NCATS CANVASS Library (AID 1347345). An outline of the steps:
(§1)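 Bortezomib titration and single-dose wells served as plate controls. Test compounds, 11 points, acted on 1000 cells/well for 72 h at 37 degrees C; CellTiter-Glo luminescence quantified remaining viable cells.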
In general terms: Quantitative high-throughput screening tests each substance at several concentrations.

Assay [2] in a line: HPAF-II Cancer Cell Toxicity qHTS against the NCATS CANVASS Library (AID 1347346). Note: series mostly up to about 38 µM; nearly all actives have a fitted effect of over 55% in size. An outline of the steps:
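Using 1000 HPAF-II cells per well, we titrated compounds over 11 concentrations for 72 h at 37 degrees C/5% CO2, with bortezomib as control. Cell survival was quantified by CellTiter-Glo luminescence.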

Assay [3] can be described thus: UWB1.289 Cancer Cell Toxicity qHTS against the NCATS CANVASS Library (AID 1347347). Note: nearly all actives have a fitted effect of over 60% in size. An outline of the steps:
as §1

A short description of assay [4]: OV-SAHO Cancer Cell Toxicity qHTS against the NCATS CANVASS Library (AID 1347348). Note: series mostly up to about 38 µM; nearly all actives have a fitted effect of over 55% in size. The gist of the method: as §1
Assay [5] can be described thus: SW1088 Cancer Cell Toxicity qHTS against the NCATS CANVASS Library (AID 1347350). Note: nearly all actives have a fitted effect of over 75% in size. The gist of the method: as §1
The nature of assay [6]: U-118MG Cancer Cell Toxicity qHTS against the NCATS CANVASS Library (AID 1347351). Note: series mostly up to about 38 µM. The gist of the method:
as §1

A short description of assay [7]: COV-362 Cancer Cell Toxicity qHTS against the NCATS CANVASS Library (AID 1347352). Note: series mostly up to about 38 µM. The gist of the method:
(§2)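 Using an ATP-based luminescent reagent after three days of treatment, toxicity is scored across an eleven-concentration range in wells holding 1000 cells each.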

Assay [8] is described as follows: UWB1.289-WTBRCA1 Cancer Cell Toxicity qHTS against the NCATS CANVASS Library (AID 1347354). An outline of the steps: as §2
The nature of assay [9]: HEK293 12hr Apoptosis Induction qHTS against the NCATS CANVASS Library (AID 1347361). An outline of the steps:
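500 HEK293 cells/well; cpds pin-transferred, 11-pt conc series; 12 h, 37 degrees C/5% CO2; Caspase-Glo 3/7 added, 15 min RT dark; luminescence.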

Assay [10] in a line: KB-8-5-11 Cancer Cell Toxicity qHTS against the NCATS CANVASS Library (AID 1347364). Note: nearly all actives have a fitted effect of over 75% in size. The gist of the method: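 Luminescent ATP signal (CellTiter-Glo, 10 min at room temperature) measured cell survival of KB-8-5-11 after 72 hr compound treatment. For confirmation, the cells were also grown with 1uM tariquidar.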
The nature of assay [11]: qHTS for Hypoxia signaling pathway (HIF-1) agonists against the NCATS CANVASS Library (AID 1347375). An outline of the steps:
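An HRE-beta-lactamase ME-180 line is exposed for 17 h to an 11-point compound series, then read by CCF4-AM FRET. Cytotoxicity is measured in parallel in the same wells with CellTiter-Glo, and autofluorescence is checked separately.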

A short description of assay [12]: qHTS for Antimalaria activity screened against the NCATS CANVASS Library (AID 1347380). Note: nearly all actives have a fitted effect of over 40% in size. Note: potency is the fitted concentration of half-maximal effect. The gist of the method:
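Measures proliferation or cytotoxicity against Dd2 blood stages in 72 h cultures, 11-point qHTS dosing, with SYBR Green fluorescence as read-out; dihydroartemisinin titration served as control.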

The nature of assay [13]: qHTS assay for small molecule disruptors of mitochondrial membrane potential screened against the NCATS CANVASS Library (AID 1347389). Note: nearly all actives have a fitted effect of over 60% in size. Note: potency is the fitted concentration of half-maximal effect. The gist of the method: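 Cells (HepG2) seeded the day before received compound or DMSO for 1 hr, then Mito-MPS dye for 30 min at 37C; emission at 590 nm over 535 nm gave the polarization signal.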
Assay [14] in a line: Secretion counterscreen for inhibitors of the SERCaMP assay screened against the NCATS CANVASS Library (AID 1347390).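 Note: light from luciferase secreted into medium read as a measure of general secretion; series mostly up to about 77 µM.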 An outline of the steps:
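Luminescence from constitutively secreted GLuc in SH-SY5Y-GLuc STOP cells, read after coelenterazine addition, served as read-out. Compounds tested 0.001 - 77 uM for 20 h at 37C; Brefeldin A as positive control.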
(The purpose of a counterscreen is to sort out artefacts and off-target activity.)

The nature of assay [15]: qHTS for activators of Nrf2/ARE signaling pathway screened against the NCATS CANVASS Library (AID 1347391). Note: nearly all actives have a fitted effect of over 60% in size. Note: potency is the fitted concentration of half-maximal effect. The gist of the method:
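Activation of Nrf2/ARE was scored in ARE-bla HepG2 cells after 16 h compound exposure using CCF4 beta-lactamase fluorescence ratio readings.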

A short description of assay [16]: qHTS for activators of dead-cell proteases activity screened against the NCATS CANVASS Library (AID 1347392).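 Note: luminescence from protease leaking out of membrane-damaged cells cleaving impermeant substrate; rising signal means more cytotoxicity.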 The gist of the method:
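HepG2, 2000 cells/well, 18 h attach; cpd 11-pt, 5 h 37C 5% CO2; CytoTox-Glo (AAF-aminoluciferin) 15 min RT; luminescence read.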

A short description of assay [17]: qHTS for inhibitors of ER calcium dysfunction: SERCaMP assay screened against the NCATS CANVASS Library (AID 1347393). Note: nearly all actives have a fitted effect of over 40% in size. Note: potency is the fitted concentration of half-maximal effect. An outline of the steps:
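SH-SY5Y GLuc-SERCaMP, 1000 cells/well, 4 h attach; cpd 16 h, 37C/5% CO2; thapsigargin (added as 6x 600 nM) 4 h; coelenterazine; luminescence. Reduced reporter release = ER Ca stabilization.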

Assay [18] is described as follows: qHTS for inhibitors of Wild type Zika virus screened against the NCATS CANVASS Library (AID 1347396).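 Note: ATP luminescence of surviving cells so rescue from viral cell killing; series mostly up to about 46 µM.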 An outline of the steps:
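Protection against wild-type Zika cytopathic effect is measured in African green monkey Vero 766 cells exposed to an 11-point compound series. Surviving cells are quantified by CellTiter Glo luminescence after 72 h.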

The nature of assay [19]: Redox Reaction Profiling qHTS: Assay Interference Panel against the NCATS CANVASS Library (AID 1347401). An outline of the steps: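 Fluorescence read-out (525 nm excitation, 598 nm emission) at time zero and after 15 min in the dark tracked resorufin formation. Mix: 5 uM resazurin, 200 uM DTT, HEPES pH 7.3 buffer with NaCl.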
Assay [20] in a line: HPAF-II 12hr Apoptosis Induction qHTS against the NCATS CANVASS Library (AID 1347358). The gist of the method: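 Twelve-hour compound exposure of HPAF-II cells in DMEM with 10% FBS, then luminescent Caspase-Glo 3/7 detection after 15 min at room temperature; doxorubicin control.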

Inconclusive results are not listed. The source made the active and inactive calls. Calls come from the whole dose curve; as a rule, active = well fitted curve in the direction sought with a large enough effect; inconclusive = small, poorly fitted or top-dose-only effect, or another doubt; inactive = no such curve, though single readings can be large; an effect the other way counts as inactive or inconclusive.

`CC(=O)N[C@H](C)c1nc(/C=C/C=C/C(=O)CC2CC(=O)CC[C@]2(C)O)cs1` (some centres not stated): the Potency entry in [1], in assay [2], in assay [3], in assay [4], in assay [5] and in [6] was “inactive” each time. Also, the Potency result in [7], in assay [8], in [10], in assay [12], in assay [13] and in [14] was “inactive” each time. Also, the Potency result in [15], in assay [16], in assay [17] and in assay [19] was “inactive” each time. Also, the compound was called inactive in assay [9], in [11] and in assay [18].
In the case of `CN1CC[C@@]2([C@@]34CCN(C)[C@@H]3Nc3ccccc34)c3ccccc3N[C@@H]12`, the Potency entry in [1], in assay [2], in assay [3], in [4], in assay [5] and in assay [6] was “inactive” in each case. Also, the Potency entry in assay [7], in [8], in assay [20], in assay [10], in assay [13] and in [14] was “inactive” throughout. For the same compound, the Potency result in assay [15], in [16] and in assay [19] was “inactive” in each case. In addition, the result in [9], in [11] and in assay [18] was inactive. Moreover, in assay [12], the Potency was 211 nM (active).
Turning to `C/C=C1/C2=CCCN3C(=O)O[C@H]([C@H]1O)[C@H]23`, the Potency entry in assay [1], in assay [2], in assay [4], in assay [5], in assay [6] and in [7] was “inactive” throughout. In addition, the Potency entry in assay [8], in assay [20], in [13], in assay [14], in [15] and in [17] was “inactive” in each case. In addition, the result in [9] and in assay [18] was inactive.
Turning to `O=C1CC(c2ccc(O)cc2)Oc2cc(O)ccc21` (configuration not stated), the Potency result in [1], in assay [2], in assay [4], in assay [5], in assay [6] and in assay [7] was “inactive” throughout. For the same compound, the Potency result in assay [8], in assay [10], in assay [12], in assay [14], in assay [16] and in assay [19] was “inactive” in each case. For the same compound, the call in [9], in assay [11] and in [18] was inactive. Besides, the Potency in assay [13] is 7.41 µM (active); in assay [17], 30.5 µM (active).
Consider `C[C@@]12CCC[C@@](C)(C(=O)O)[C@H]1CC[C@@]13C[C@@H](CC[C@H]12)[C@](C)(O)C3`, for which the Potency entry in assay [1], in assay [2], in assay [3], in assay [4], in [5] and in assay [6] was “inactive” throughout. Also, the Potency entry in assay [7], in assay [8], in [20], in assay [10], in assay [12] and in assay [13] was “inactive” in each case. Moreover, the Potency entry in assay [14], in assay [16], in assay [17] and in assay [19] was “inactive” each time. Also, the result in assay [9] and in [18] was inactive.
Consider `COc1cc2ccc(=O)oc2c(O)c1O[C@@H]1O[C@H](CO)[C@@H](O)[C@H](O)[C@H]1O`, for which the Potency result in assay [1], in [2], in assay [3], in assay [5], in assay [6] and in assay [7] was “inactive” each time. Moreover, the Potency entry in assay [8], in assay [20], in assay [10], in assay [13], in [15] and in [16] was “inactive” each time. Also, the result in assay [9] and in assay [18] was inactive.
With `O=C1c2c(O)cc(O)cc2OC(c2ccc(O)cc2)C1O` (configuration not stated), the Potency entry in assay [1], in [2], in assay [3], in [4], in assay [5] and in assay [6] was “inactive” in each case. Also, the Potency result in [7], in assay [8], in assay [10], in assay [15] and in assay [19] was “inactive” throughout. Further, the result in [9] and in assay [18] was inactive. Besides, the Potency is 5.3 nM (active) in assay [12] and 11.7 µM (active) in assay [13].
As to `C/C(=C\[C@@H](C)CC/C=C/CC/C=C/C(=O)O)[C@@H](O)[C@H](C)C(=O)CCCC1CC(=O)NC(=O)C1`, the Potency result in assay [1], in [2], in assay [3], in assay [4], in assay [5] and in assay [6] was “inactive” each time. Besides, the Potency entry in [7], in assay [8], in assay [10], in [12], in assay [13] and in assay [15] was “inactive” each time. For the same compound, the Potency entry in assay [16] and in [17] was “inactive” throughout. In [18], the compound was classed as inactive.
In the case of `COC(=O)[C@]1([C@H]2CCC(=O)O2)CC(=O)c2c(O)cc(C)cc2O1`, the Potency result in assay [1], in [2], in [3], in assay [4], in assay [5] and in [6] was “inactive” throughout. The Potency result in [7], in [8], in assay [20], in assay [10], in assay [13] and in assay [14] was “inactive” throughout. Moreover, the Potency result in [15], in assay [16], in [17] and in [19] was “inactive” throughout. Moreover, the compound was called inactive in assay [9], in assay [11] and in [18].
On to `C/C=C(/CO)C(=O)O[C@@H]1[C@H](O)[C@@H](C(=O)OC)O[C@@H]2C[C@H]3OC(n4cnc5c(N)ncnc54)[C@H](OC)[C@H]3O[C@@]12O` (some centres not stated), for which the Potency entry in assay [1], in assay [2], in assay [3], in assay [4], in assay [5] and in assay [6] was “inactive” in each case. The Potency result in assay [7], in assay [8], in assay [10], in [12], in assay [13] and in assay [14] was “inactive” each time. In addition, the Potency result in assay [16] and in assay [17] was “inactive” throughout. Further, the outcome in assay [11] and in assay [18] was inactive. For the same compound, in assay [15], the Potency is 18.6 µM (active).

For the origin of these results see PubChem BioAssay (NCATS).
